Measured values taken from PubChem BioAssay AID1159580 (chemical genetic matrix, 2015).
“And” between values parts separate entries of the source, which are not always exact repeats. Identical values can stand only once. Out of some 5,500 compounds screened, about 2,000 (36%) were called active. Not shown: some 18% with an inconclusive outcome. Cut-off read from the data, not from the text of the source: active = normalized growth mostly below about 0.91 (no sharp cut-off); inconclusive = no clear call, values can overlap the other calls; inactive = mostly above about 0.92. The list shows a part of the results.

Assay: chemical genetic growth profiling, strain panel (AID 1159580);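 note: tested at 20 µM; growth read once vehicle control cultures reached saturation at 30 °C; 1 = growth at the plate median or of vehicle wells; lower values mean less growth of the strain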
Conditions: growth OD

Measured: normalized growth

CC[C@H]1CN2CCC1C[C@@H]2[C@@H](O)c1ccnc2ccc(OC)cc12 (some centres not stated)
inactive: S. cerevisiae deletion strains, locus YAL013W, strain DEP1, active compounds read low 0.997 | S. cerevisiae deletion strains, locus YBR021W, strain FUR4, active compounds read low 0.996 | S. cerevisiae deletion strains, locus YBR229C, strain ROT2, active compounds read low 0.992 | S. cerevisiae deletion strains, locus YCL029C, strain bik1, active compounds read low 1.01 | S. cerevisiae deletion strains, locus YDL035C, strain GPR1, active compounds read low 0.995 | S. cerevisiae deletion strains, locus YDL074C, strain BRE1, active compounds read low 1.01 | S. cerevisiae deletion strains, locus YDL101C, strain DUN1, active compounds read low 0.995 | S. cerevisiae deletion strains, locus YDL134C, strain PPH21, active compounds read low 1.01 | S. cerevisiae deletion strains, locus YDL185W, strain tfp1, active compounds read low 1.01 | S. cerevisiae deletion strains, locus YDL192W, strain arf1, active compounds read low 1.01 | S. cerevisiae deletion strains, locus YDR101C, strain arx1, active compounds read low 1 | S. cerevisiae deletion strains, locus YDR150W, strain NUM1, active compounds read low 1.01 | S. cerevisiae deletion strains, locus YDR162C, strain NBP2, active compounds read low 1 | S. cerevisiae deletion strains, locus YDR318W, strain mcm21, active compounds read low 1.02 | S. cerevisiae deletion strains, locus YDR388W, active compounds read low 1.01 | S. cerevisiae deletion strains, locus YDR502C, strain sam2, active compounds read low 1.04 | S. cerevisiae deletion strains, locus YEL061C, strain CIN8, active compounds read low 1.01 | S. cerevisiae deletion strains, locus YER110C, active compounds read low 1.01 | S. cerevisiae deletion strains, locus YER155C, strain BEM2, active compounds read low 1.01 | S. cerevisiae deletion strains, locus YER167W, strain BCK2, active compounds read low 1 | S. cerevisiae deletion strains, locus YGL078C, strain dbp3, active compounds read low 1.01 | S. cerevisiae deletion strains, locus YGL086W, strain mad1, active compounds read low 1 | S. cerevisiae deletion strains, locus YGL248W, strain PDE1, active compounds read low 0.997 | S. cerevisiae deletion strains, locus YGR078C, strain PAC10, active compounds read low 1 | S. cerevisiae deletion strains, locus YGR135W, strain pre9, active compounds read low 1.01 | S. cerevisiae deletion strains, locus YGR229C, strain SMI1, active compounds read low 0.977 | S. cerevisiae deletion strains, locus YGR252W, strain gcn5, active compounds read low 0.994 | S. cerevisiae deletion strains, locus YHR030C, strain SLT2, active compounds read low 1.01 and 1.04 | S. cerevisiae deletion strains, locus YHR079C, strain IRE1 (second series), active compounds read low 1.01 | S. cerevisiae deletion strains, locus YHR079C, strain IRE1, active compounds read low 1.02 | S. cerevisiae deletion strains, locus YHR094C, strain hxt1, active compounds read low 1.01 | S. cerevisiae deletion strains, locus YHR129C, strain ARP1, active compounds read low 1.01 | S. cerevisiae deletion strains, locus YHR200W, strain rpn10, active compounds read low 1.02 | S. cerevisiae deletion strains, locus YIL066C, strain RNR3, active compounds read low 1 | S. cerevisiae deletion strains, locus YIL073C, strain SPO22, active compounds read low 1.03 | S. cerevisiae deletion strains, locus YIL125W, strain kgd1, active compounds read low 1 | S. cerevisiae deletion strains, locus YIR030C, strain dcg1, active compounds read low 1.01 | S. cerevisiae deletion strains, locus YJL095W, strain BCK1, active compounds read low 1.01 and 1.02 | S. cerevisiae deletion strains, locus YJL134W, strain LCB3, active compounds read low 0.997 | S. cerevisiae deletion strains, locus YJL168C, strain set2, active compounds read low 1.01 | S. cerevisiae deletion strains, locus YJL187C, strain SWE1 (second series), active compounds read low 0.999 | S. cerevisiae deletion strains, locus YJR043C, strain POL32, active compounds read low 1.01 | S. cerevisiae deletion strains, locus YJR066W, strain TOR1, active compounds read low 0.956 | S. cerevisiae deletion strains, locus YJR075W, strain HOC1, active compounds read low 1 | S. cerevisiae deletion strains, locus YKL009W, strain mrt4, active compounds read low 1.08 | S. cerevisiae deletion strains, locus YKL068W, active compounds read low 1.01 | S. cerevisiae deletion strains, locus YKL085W, strain MDH1 (second series), active compounds read low 1.03 | S. cerevisiae deletion strains, locus YKL085W, strain MDH1, active compounds read low 1.03 | S. cerevisiae deletion strains, locus YKL190W, strain CNB1, active compounds read low 1.01 | S. cerevisiae deletion strains, locus YKR001C, strain vps1, active compounds read low 1.02 | S. cerevisiae deletion strains, locus YLR039C, strain RIC1, active compounds read low 1.01 | S. cerevisiae deletion strains, locus YLR058C, strain SHM2, active compounds read low 1 | S. cerevisiae deletion strains, locus YLR102C, strain apc9, active compounds read low 1.01 | S. cerevisiae deletion strains, locus YLR113W, strain HOG1, active compounds read low 1.02 | S. cerevisiae deletion strains, locus YLR262C, strain YPT6, active compounds read low 0.988 | S. cerevisiae deletion strains, locus YLR268W, strain sec22, active compounds read low 1.02 | S. cerevisiae deletion strains, locus YLR330W, strain CHS5, active compounds read low 1 | S. cerevisiae deletion strains, locus YLR342W, strain FKS1 (second series), active compounds read low 0.983 | S. cerevisiae deletion strains, locus YLR371W, strain rom2, active compounds read low 1.01 | S. cerevisiae deletion strains, locus YLR418C, strain cdc73, active compounds read low 1.01 | S. cerevisiae deletion strains, locus YML016C, strain PPZ1, active compounds read low 1 | S. cerevisiae deletion strains, locus YML032C, strain rad52, active compounds read low 1.01 | S. cerevisiae deletion strains, locus YML124C, strain tub3, active compounds read low 1.01 | S. cerevisiae deletion strains, locus YMR078C, strain ctf18, active compounds read low 1.03 | S. cerevisiae deletion strains, locus YMR223W, strain ubp8, active compounds read low 0.996 | S. cerevisiae deletion strains, locus YMR263W, strain SAP30, active compounds read low 1.02 | S. cerevisiae deletion strains, locus YMR307W, strain GAS1, active compounds read low 0.95 | S. cerevisiae deletion strains, locus YNL067W, strain RPL9B, active compounds read low 1.01 | S. cerevisiae deletion strains, locus YNL128W, strain TEP1, active compounds read low 1.01 | S. cerevisiae deletion strains, locus YNL153C, strain GIM3, active compounds read low 1 | S. cerevisiae deletion strains, locus YNL183C, strain NPR1, active compounds read low 0.942 | S. cerevisiae deletion strains, locus YNL233W, strain BNI4, active compounds read low 1 | S. cerevisiae deletion strains, locus YNL250W, strain rad50, active compounds read low 1.01 | S. cerevisiae deletion strains, locus YNL271C, strain bni1, active compounds read low 1.01 | S. cerevisiae deletion strains, locus YNL298W, strain CLA4, active compounds read low 1.01 | S. cerevisiae deletion strains, locus YNL307C, strain MCK1, active compounds read low 1.01 | S. cerevisiae deletion strains, locus YNL322C, strain KRE1, active compounds read low 1 | S. cerevisiae deletion strains, locus YNR052C, strain pop2, active compounds read low 1.02 | S. cerevisiae deletion strains, locus YOL006C, strain TOP1, active compounds read low 1.02 | S. cerevisiae deletion strains, locus YOL012C, strain htz1 0.815 | S. cerevisiae deletion strains, locus YOL147C, strain pex11, active compounds read low 1.01 | S. cerevisiae deletion strains, locus YOR061W, strain CKA2, active compounds read low 1.01 | S. cerevisiae deletion strains, locus YOR069W, strain VPS5, active compounds read low 0.998 | S. cerevisiae deletion strains, locus YOR136W, strain idh2, active compounds read low 1.02 | S. cerevisiae deletion strains, locus YOR144C, strain elg1, active compounds read low 1.01 | S. cerevisiae deletion strains, locus YOR184W, strain ser1, active compounds read low 1.01 | S. cerevisiae deletion strains, locus YOR231W, strain MKK1, active compounds read low 1.03 | S. cerevisiae deletion strains, locus YOR316C, strain cot1, active compounds read low 1.01 | S. cerevisiae deletion strains, locus YPL055C, strain LGE1, active compounds read low 0.993 | S. cerevisiae deletion strains, locus YPL241C, strain CIN2, active compounds read low 0.997 | S. cerevisiae deletion strains, locus YPL256C, strain CLN2, active compounds read low 1.02 | S. cerevisiae deletion strains, locus YPR119W, strain clb2, active compounds read low 1.01 | S. cerevisiae deletion strains, locus YPR141C, strain kar3, active compounds read low 1.01 | S. cerevisiae deletion strains, locus YPR163C, strain tif3, active compounds read low 1.02 | S. cerevisiae deletion strains, locus YPR167C, strain met16, active compounds read low 1.01 | S. cerevisiae deletion strains, strain wtn01, active compounds read low 1.03 | S. cerevisiae strains, strain wild type, active compounds read low 0.999
